# Data as given in paper PMC8384837, “Expanding the binding specificity for RNA recognition by a PUF domain”.
# Numbering of substitutions follows the chain as printed.
# Legend:
# Assay in all cases: yeast three-hybrid, YBZ-1, SC-Leu-His + 0.5 mM 3-AT, 4 days
# Conditions in all cases: tags: N-Gal4 AD-HA kept; label: inside an RPR1-promoter hybrid RNA with tandem MS2 sites; ssRNA
# PUM1 PUF domain R5-LSR = PUM1 PUF domain R5-LSR (Homo sapiens, UniProt Q14671 828-1176, C1007L;R1008S;Q1011R)
# Method in brief: (§1)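 A centromeric plasmid in strain YBZ-1 co-expressed Pumilio-1 PUF domain libraries, randomized at the three base-contacting residues of each repeat, with matching RNA elements; the strain carries a LexA–MS2 coat fusion and a HIS3 reporter. After four days on SC-Leu (input) or SC-Leu-His + 0.5 mM 3-AT (selection), the repeat regions were PCR-amplified and Illumina-sequenced. The interaction score is the log change in variant frequency from input to selection, using log2 and a pseudocount of 1 where absent.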
# PUM1 PUF domain R8-KRI = PUM1 PUF domain R8-KRI (Homo sapiens, UniProt Q14671 828-1176, N1122K;Y1123R;Q1126I)
# Method in brief: as §1
# PUM1 PUF domain R8-RHC = PUM1 PUF domain R8-RHC (Homo sapiens, UniProt Q14671 828-1176, N1122R;Y1123H;Q1126C)
# Method in brief: as §1
# PUM1 PUF domain R6-KWA = biological target: T1, PUM1 PUF domain R6-KWA (Homo sapiens, UniProt Q14671 828-1176, N1043K;Y1044W;Q1047A)
# T1 sequence: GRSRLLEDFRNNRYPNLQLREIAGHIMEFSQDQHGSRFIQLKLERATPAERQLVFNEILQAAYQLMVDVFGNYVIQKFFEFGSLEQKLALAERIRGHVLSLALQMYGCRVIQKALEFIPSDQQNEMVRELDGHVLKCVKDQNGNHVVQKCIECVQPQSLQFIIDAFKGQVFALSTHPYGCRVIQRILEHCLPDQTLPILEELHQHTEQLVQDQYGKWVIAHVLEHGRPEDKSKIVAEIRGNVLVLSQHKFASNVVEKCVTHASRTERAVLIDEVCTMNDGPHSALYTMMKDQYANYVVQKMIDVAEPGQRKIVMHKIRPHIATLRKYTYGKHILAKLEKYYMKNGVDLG
# Method in brief: as §1
# PUM1 PUF domain R4-SRA = PUM1 PUF domain R4-SRA (Homo sapiens, UniProt Q14671 828-1176, N971S;H972R;Q975A)
# Method in brief: as §1
# PUM1 PUF domain R2-DWI = PUM1 PUF domain R2-DWI (Homo sapiens, UniProt Q14671 828-1176, N899D;Y900W;Q903I)
# Method in brief: as §1
# PUM1 PUF domain R6-RFG = biological target: T2, PUM1 PUF domain R6-RFG (Homo sapiens, UniProt Q14671 828-1176, N1043R;Y1044F;Q1047G)
# T2 sequence: T1 sequence with K216R, W217F, A220G
# Method in brief: as §1
# PUM1 PUF domain R6-YHR = biological target: T3, PUM1 PUF domain R6-YHR (Homo sapiens, UniProt Q14671 828-1176, N1043Y;Y1044H;Q1047R)
# T3 sequence: T1 sequence with K216Y, W217H, A220R
# Method in brief: as §1
# PUM1 PUF domain R6-SHK = biological target: T4, PUM1 PUF domain R6-SHK (Homo sapiens, UniProt Q14671 828-1176, N1043S;Y1044H;Q1047K)
# T4 sequence: T1 sequence with K216S, W217H, A220K
# Method in brief: as §1
# PUM1 PUF domain R6-LHS = biological target: T5, PUM1 PUF domain R6-LHS (Homo sapiens, UniProt Q14671 828-1176, N1043L;Y1044H;Q1047S)
# T5 sequence: T1 sequence with K216L, W217H, A220S
# Method in brief: as §1
sequence,measurement,setting,value
GGCUAGAACUAGUGGAUCCCCCGGCGCCCGGCGGCUCGAGCCCGGGUAAGUGUCAAUAGUCUGCAUGCCGCCGGGCGCCAUGCCUGCAGGUCGACUCUAGAAAACAUG,binding signal,PUM1 PUF domain R5-LSR,2.6 log2 enrichment (interaction score)
GGCUAGAACUAGUGGAUCCCCCGGCGCCCGGCGGCUCGAGCCCGGGUAAGCGUAAAUAGUCUGCAUGCCGCCGGGCGCCAUGCCUGCAGGUCGACUCUAGAAAACAUG,binding signal,PUM1 PUF domain R8-KRI,2.91 log2 enrichment (interaction score)
same,binding signal,PUM1 PUF domain R8-RHC,4.55 log2 enrichment (interaction score)
GGCUAGAACUAGUGGAUCCCCCGGCGCCCGGCGGCUCGAGCCCGGGUAAGUGCAAAUAGUCUGCAUGCCGCCGGGCGCCAUGCCUGCAGGUCGACUCUAGAAAACAUG,binding signal,PUM1 PUF domain R6-KWA,4.16 log2 enrichment (interaction score)
GGCUAGAACUAGUGGAUCCCCCGGCGCCCGGCGGCUCGAGCCCGGGUAAGUGUAUAUAGUCUGCAUGCCGCCGGGCGCCAUGCCUGCAGGUCGACUCUAGAAAACAUG,binding signal,PUM1 PUF domain R4-SRA,1.92 log2 enrichment (interaction score)
GGCUAGAACUAGUGGAUCCCCCGGCGCCCGGCGGCUCGAGCCCGGGUAAGUGUACAUAGUCUGCAUGCCGCCGGGCGCCAUGCCUGCAGGUCGACUCUAGAAAACAUG,binding signal,PUM1 PUF domain R4-SRA,1.76 log2 enrichment (interaction score)
GGCUAGAACUAGUGGAUCCCCCGGCGCCCGGCGGCUCGAGCCCGGGUAAGUGUAAAAAGUCUGCAUGCCGCCGGGCGCCAUGCCUGCAGGUCGACUCUAGAAAACAUG,binding signal,PUM1 PUF domain R2-DWI,6.3 log2 enrichment (interaction score)
GGCUAGAACUAGUGGAUCCCCCGGCGCCCGGCGGCUCGAGCCCGGGUAAGUGUAAAUAGUCUGCAUGCCGCCGGGCGCCAUGCCUGCAGGUCGACUCUAGAAAACAUG,binding signal,PUM1 PUF domain R6-RFG,3.56 log2 enrichment (interaction score)
same,binding signal,PUM1 PUF domain R6-YHR,4.05 log2 enrichment (interaction score)
same,binding signal,PUM1 PUF domain R4-SRA,4.71 log2 enrichment (interaction score)
same,binding signal,PUM1 PUF domain R6-KWA,2 log2 enrichment (interaction score)
same,binding signal,PUM1 PUF domain R6-SHK,3.34 log2 enrichment (interaction score)
same,binding signal,PUM1 PUF domain R6-LHS,2.24 log2 enrichment (interaction score)
same,binding signal,PUM1 PUF domain R8-RHC,3.41 log2 enrichment (interaction score)
same,binding signal,PUM1 PUF domain R5-LSR,0.51 log2 enrichment (interaction score)
GGCUAGAACUAGUGGAUCCCCCGGCGCCCGGCGGCUCGAGCCCGGGUAAGUGAAAAUAGUCUGCAUGCCGCCGGGCGCCAUGCCUGCAGGUCGACUCUAGAAAACAUG,binding signal,PUM1 PUF domain R6-KWA,2.73 log2 enrichment (interaction score)
